Bioassay records from PubChem.
aSyn UTR act = Activators via SNCA 5'UTR binding, MLPCN. activity score, % (tested at 7.5 µM), hits read low. alpha-synuclein 5'UTR reporter, activators screen. 300,000 tested, 7.1% active. AID 1814; in the data active = activity score below about -60%
The depositor's hits bear a star. A selection follows.

SMILES	aSyn UTR act
Cc1ccc2c(c1)c1nc3ccccc3nc1n2C	-90*
CCc1ccc(/C=C2\SC(=S)N(CCC(=O)NC3=NCCS3)C2=O)cc1	89
CC(C)c1ccc(C(=O)CSc2ncn[nH]2)cc1	-137*
CCOc1ccccc1OCCCOc1ccc(C)cc1Cl	-111*
Cc1cc(C)nc(Nc2nc3ccccc3s2)n1	-177*
COc1ccc(C(=O)N2CCN(Cc3ccc4c(c3)OCO4)CC2)cc1[N+](=O)[O-]	46
C/C(=N\N=C(/N)c1nonc1N)c1ccc2c(c1)OCO2	-110*
Cc1ccc(-c2cc(C(=O)NCc3ccccn3)c3ccccc3n2)cc1C	-124*
CC1CCN(C(=O)CSc2nc3ccccc3s2)CC1	-154*
CCc1nc(-c2cc3ccc(C)cc3[nH]c2=O)no1	-84*
Cc1ccc(O)c(C(=O)/C=C/c2ccc3c(c2)OCCO3)c1	-82*
C/C(N)=C(/C#N)C(=O)CSc1nc2ccc(C)cc2[nH]1	-183*
CC1CC/C(=C\c2ccc3c(c2)OCO3)C(=O)/C1=C/c1ccc2c(c1)OCO2 (configuration not stated)	-80*
CCOC(=O)c1sc(=NC(=O)c2ccc(Cl)s2)n(C)c1C	-194*
COc1ccc(CCCC(=O)Nc2ccccc2F)cc1	-118*
N#CC1=C(SCC(=O)c2ccccc2)NC2=C(C(=O)CCC2)C1c1ccco1 (configuration not stated)	-305*
CC(C)c1ccc2c(c1)C(c1ccc(N3CCOCC3)cc1)=NNC(c1cccs1)=N2	-103*
Cc1ccc(N=C2NC(=O)/C(=C/c3cccn3C)S2)cc1C	-127*
CC(=O)Nc1ccc(/C(C)=N\NC(=O)c2ccc(-c3ccccc3)cc2)cc1	96
Cc1cccnc1Nc1nc(-c2ccc(O)cc2O)cs1	-188*
COc1cc(O)oc1C=Nc1ccc(Cl)cc1	-64*
COc1ccc(C(=O)NCCn2ccc3ccccc32)cc1	-131*
CC1CCCN(C(C(=O)NC2CCCCC2)c2cc3c(cc2[N+](=O)[O-])OCO3)C1 (configuration not stated)	-81*
CC1(C)COCN1S(=O)(=O)c1ccc(C(=O)Nc2nnc(-c3ccc(Cl)s3)o2)cc1	92
Cc1ccc(NC(=O)C(=O)NCC2CCCO2)cc1 (configuration not stated)	-85*
SMILES	aSyn UTR act
CC(C)c1nc2oc3ccccc3c(=O)c2c(=O)n1-c1ccccc1	-325*
C=CCNc1nc(Cl)nc(Nc2ccccc2)n1	-72*
CCN(CC)S(=O)(=O)c1cccc(-c2nc3n(n2)Cc2ccccc2-3)c1	-86*
Cc1c(Cl)ccc2sc(NC(=O)c3ccco3)nc12	-199*
COn1c(-c2ccc(Cl)cc2)nc2ncccc21	-107*
C/C(=N\Nc1ccc2nncn2n1)c1ccccn1	94
CCOC(=O)c1sc2nc(NC(=O)C(C)(C)C)sc2c1C	-135*
COc1cccc(/C=N/Nc2cc(Cl)nc(C)n2)c1O	-100*
COc1ccc2oc(=Nc3cc(F)ccc3F)c(C(N)=O)cc2c1	-176*
Cc1ccccc1Cn1cc(NC(=O)c2noc(C(C)C)c2[N+](=O)[O-])cn1	106
CCCCn1nnc(N(C(=O)c2cccs2)C(=O)c2cccs2)n1	-89*
Nc1nc(SCc2ccccc2)[nH]c(=O)c1-c1ccccc1	-99*
COc1ccc(OCCNC(=O)c2ccc(C)cc2)cc1	-79*
C=CCNC(=O)c1ccc(CN(c2ccc(OCC)cc2)S(=O)(=O)c2ccc(C)cc2)cc1	-93*
Cc1ccc(-n2c(N)c(C(=O)Nc3c(C)n(C)n(-c4ccccc4)c3=O)c3nc4ccccc4nc32)cc1C	74
Fc1ccc(-c2csc(Nc3ccccn3)n2)c(F)c1	-102*
Cc1ccc(C2/C(=C(/O)c3cnn(-c4ccccc4)c3C)C(=O)C(=O)N2CCCN2CCOCC2)o1 (configuration not stated)	-111*
COc1ccc(/C=C2\CCC(C3CCCC3)C2=O)cc1OC (configuration not stated)	-75*
Cc1ccc2[nH]c3c(=O)n(N)c(C)nc3c2c1	-70*
O=C(NNc1nc(-c2ccccc2)cs1)c1ccc(F)cc1	76
O=C(/C=C/Nc1ccc(Nc2ccccc2)cc1)c1cccs1	-170*
Cc1cc(Cl)ccc1OCC(=O)N1CCCCC1	-108*
Cc1ccc(NC(=O)NC(=O)N(c2ccccc2)S(C)(=O)=O)cc1	-93*
O=C(c1ccccc1)N1CCSc2sccc2C1=O	97
CCCC(=O)Nc1ccc(-c2nc3cc(C)c(C)cc3o2)cc1	-110*
SMILES	aSyn UTR act
O=C1OC(c2ccccc2)=C/C1=C/N1CCCCC1	-185*
O=[N+]([O-])c1ccc(/C=N/Nc2nc3ccccc3o2)cc1	-186*
CC(C)(C)c1ccc(C(=O)NC(=S)N2CCOCC2)cc1	-102*
O=C(Nc1ccc2nc3n(c(=O)c2c1)CCCCC3)c1ccccc1[N+](=O)[O-]	-87*
Cc1ccc(NC(=O)c2ccc(NCCCN3CCC(C)CC3)c([N+](=O)[O-])c2)c(C)c1	-63*
CC(C)(C)c1cc[n+](C2=C([O-])c3ccccc3C(=O)/C2=N\S(=O)(=O)c2ccccc2)cc1	84
COc1ccc(CCNc2ncccc2C#N)cc1OC	-114*
Cc1ccc(C)c(/C=N/Nc2nc3ccccc3c(=O)n2O)c1	-85*
Cc1ccc(NC(=S)N/N=C/c2ccc([N+](=O)[O-])s2)cc1	-74*
O=C(NC(=S)Nc1ccc(N2CCOCC2)cc1)c1cccc(Cl)c1	-72*
CNc1nc(C)nc(-c2ccccc2O)n1	-75*
O=C(Nc1cccnc1)c1cc2cc(Br)ccc2o1	-116*
CCC(=O)Nc1cc(C)c(NC(=O)c2ccccc2OC)cn1	-70*
CCN(CC)C(=O)N1c2ccccc2C=Cc2ccccc21	-101*
COc1ccc2nc(N3C(=O)C(O)=C(C(=O)c4ccco4)C3c3ccccc3OC)sc2c1 (configuration not stated)	-114*
Cc1ccc(/C=C2\SC(N3CCCCC3)=NC2=O)cc1	-176*
CCCC(=O)N1CCN(c2nc3ccc(Br)cc3s2)CC1	-142*
COc1ccc(NC(=O)c2cc3ccccc3o/c2=N\NS(=O)(=O)c2ccc(C)cc2)cc1	-133*
CC1(C)Cc2c(c(N3CCOCC3)nc3sc(C(=O)Nc4ccccc4)c(N)c23)CO1	-74*
c1ccc(-c2nnnc3ccccc23)cc1	-165*
CC(C)NC(=S)NC(=O)/C=C/c1ccc(F)cc1	-64*
O=C(N/N=C/c1cc([N+](=O)[O-])ccc1O)c1cccc(NC(=O)c2cccc(Cl)c2)c1	60
CCC(=O)Nc1nc2ccc3nc(C)sc3c2s1	-151*
Cc1ccc(N/C=C/C(=O)c2ccco2)c(O)c1	-158*
CC1(C)CCC(=O)N2CC[C@H]3C[C@H](OC(=O)Nc4ccc(Br)cc4)C[C@@H]1[C@H]32	-68*
O=C(c1ccc(Br)cc1)c1cc([N+](=O)[O-])ccc1N1CCCCC1	92
CC(=O)Oc1ccc(Oc2ccc(-c3noc(C)n3)cc2)cc1	-77*
